# Screening data as filed in PubChem.
# PAFAH1B3 inh = PAFAH1B3 enzyme inhibitors, primary screen, biochemical, fluorescence polarization, human; 340,000 tested, 0.28% active; Platelet-activating factor acetylhydrolase IB subunit alpha1 (Homo sapiens), Q15102; recombinant PAFAH1B3, FP-rhodamine probe; inhibition, % at 3.39 µM;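 active means inhibition above the screen-wide average of all tested compounds plus 3 SD, cut at about 25% in these data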;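 further: 0% = enzyme with DMSO only and 100% = wells lacking PAFAH1B3 protein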
# DAGLB inhibitor = DAGLB lipase inhibitors, primary screen, biochemical, fluorescence, HTS. Diacylglycerol lipase-beta (Homo sapiens), Q8NCG7. HEK293T DAGLB membrane lysate, EnzChek fluorogenic substrate. inhibition, % at 5.17 µM. 340,000 tested, 0.059% active. AID 504411, 2011; in the data active means inhibition above about 34%;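 further: 0% = enzyme with vehicle and 100% = wells lacking enzyme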
# PAFAH2 FP inh = PAFAH2 enzyme inhibitors, primary screen, biochemical, fluorescence polarization, human | Platelet-activating factor acetylhydrolase 2, cytoplasmic (Homo sapiens), Q99487 | recombinant PAFAH2, FP-rhodamine activity probe | inhibition, % at 3.39 µM | 340,000 tested, 0.99% active | AID 492956, 2010;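 active means inhibition above the mean over all tested compounds plus 3 SD, cut at about 30% in these data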;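 further: inhibitors block probe labeling of enzyme so polarization drops; 0% = enzyme with DMSO and 100% = wells lacking PAFAH2 protein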
# pPAFAH FP inh = pPAFAH enzyme inhibitors, primary screen, biochemical, fluorescence polarization, human; Platelet-activating factor acetylhydrolase (Homo sapiens), Q13093; recombinant pPAFAH, FP-rhodamine probe fluorescence polarization; inhibition, % at 3.39 µM; 330,000 tested, 1.5% active;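 active means inhibition above the mean inhibition across the screen plus 3 SD, cut at about 25% in these data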;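 further: inhibitors block binding of the rhodamine activity-based probe so polarization drops; 0% = enzyme with DMSO and 100% = wells lacking pPAFAH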
# PAFAH1B2 inh = PAFAH1B2 enzyme inhibitors, primary screen, biochemical, fluorescence polarization, human; Platelet-activating factor acetylhydrolase IB subunit alpha2 (Homo sapiens), P68402; recombinant PAFAH1B2, FP-rhodamine activity probe; inhibition, % at 3.39 µM; 340,000 tested, 1.2% active; AID 492953, 2010;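 active means inhibition above the mean of all tested compounds plus 3 SD, cut at about 24% in these data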;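 further: 0% = enzyme with DMSO and 100% = wells lacking PAFAH1B2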
# HTRA1 inhibitor = HTRA1 serine protease inhibitors, primary screen, biochemical, fluorescence polarization, HTS | recombinant HTRA1, FP-rhodamine activity-based probe | inhibition, % at 5.96 µM | 340,000 tested, 0.5% active | AID 504803, 2011; in the data active means inhibition above about 36%;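 further: 0% = enzyme with DMSO and 100% = wells lacking enzyme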
# Target sequence (Q92743 whole entry, looked up): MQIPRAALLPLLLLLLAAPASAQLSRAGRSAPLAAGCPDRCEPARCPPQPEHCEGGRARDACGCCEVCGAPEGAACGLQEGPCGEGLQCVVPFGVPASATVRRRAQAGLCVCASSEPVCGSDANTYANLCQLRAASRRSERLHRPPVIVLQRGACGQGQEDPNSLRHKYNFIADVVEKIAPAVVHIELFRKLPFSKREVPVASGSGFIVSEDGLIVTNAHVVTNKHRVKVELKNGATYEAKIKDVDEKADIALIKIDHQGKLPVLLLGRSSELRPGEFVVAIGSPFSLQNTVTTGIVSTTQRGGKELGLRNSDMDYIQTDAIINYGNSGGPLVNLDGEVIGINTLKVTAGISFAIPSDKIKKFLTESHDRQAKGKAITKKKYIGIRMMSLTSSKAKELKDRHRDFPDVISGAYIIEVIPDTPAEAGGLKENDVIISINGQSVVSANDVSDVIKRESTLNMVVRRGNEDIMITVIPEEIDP
# HTRA1 conf = HTRA1 protease inhibitors, retest, confirmation, biochemical, fluorescence polarization | 1,600 tested, 66% active | recombinant HTRA1, FP-rhodamine activity-based probe | inhibition, % at 5.96 µM | shares compounds with HTRA1 inhibitor;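 active means mean inhibition over three repeats above a set limit taken from the earlier primary screen, cut at about 37% in these data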;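 further: 0% = HTRA1 with DMSO and 100% = wells lacking HTRA1; inhibitors block probe binding so polarization drops and inhibition rises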
# Numbers without * were called inactive; . = not tested or not shown. Only some compounds are listed: those with a hit (about 2.8% of all), similar ones and a draw of the others.
SMILES,PAFAH1B3 inh,DAGLB inhibitor,PAFAH2 FP inh,pPAFAH FP inh,PAFAH1B2 inh,HTRA1 inhibitor,HTRA1 conf
NCCOc1ccc(C23CC4CC(CC(C4)C2)C3)cc1,5.3,-0.3,10.6,3.2,13.8,11.0,.
COc1ccc2nc(N=NC3=C(O)CC(C)(C)CC3=O)sc2c1,2.5,12.8,3.3,7.1,1.9,52.9*,58.3*
CCC(=O)NC(c1ccc(OC)cc1)c1cc(Cl)c2cccnc2c1O (stereo not given),8.6,15.1,-4.7,24.4,-0.8,59.3*,72.5*
CCOC(=O)c1c(-c2ccccc2)oc2cc(CN(C)C)c(O)c(CN(C)C)c12,10.6,1.5,1.2,5.6,2.1,43.6*,50.8*
Cc1ccc(C)c(N=Nc2ccc(O)c3ncccc23)c1,6.7,2.8,-1.8,26.6*,-1.8,51.7*,65.6*
Cc1ccn2c(Nc3ccc4c(c3)OCO4)c(-c3ccccn3)nc2c1,13.7,2.8,17.7,15.3,5.0,64.0*,74.6*
C=CCn1c(SCC(=O)Nc2cccc(S(=O)(=O)N(C)c3ccccc3)c2)nnc1C1CC1,-1.2,-2.8,6.3,6.1,6.2,-4.4,.
O=C(Oc1ccc(OC(=O)c2ccco2)c(S(=O)(=O)c2ccc(Br)cc2)c1)c1ccco1,12.0,26.5,10.5,0.6,44.5*,42.2*,51.3*
CN(C(=O)COc1ccc([N+](=O)[O-])cc1)C1CCS(=O)(=O)C1 (stereo not given),.,.,.,0.0,.,.,.
O=C(CSc1nc2ccccc2s1)N1CCOCC1,8.2,-6.4,3.9,5.3,2.3,161.1*,-2.1
O=C(CC1S/C(=N\S(=O)(=O)c2ccccc2)N(c2ccccc2)C1=O)Nc1ccc(F)cc1 (stereo not given),0.0,-1.5,-1.2,-0.2,6.9,-21.5,.
COc1ccccc1CNS(=O)(=O)c1cc(CN2C(=O)c3cccnc3C2=O)ccc1OC,1.9,-2.8,0.7,7.0,2.0,3.3,.
CCN(CC)c1ccc(N)cc1,3.5,9.5,-6.4,8.9,0.1,44.4*,65.7*
NC(=S)NN=Cc1nccc2c(C(F)(F)F)cccc12,.,4.1,.,.,.,68.9*,79.8*
CCC(=O)NC(c1ccco1)c1cc(Cl)c2cccnc2c1O (stereo not given),8.5,9.4,13.0,24.1,-2.8,55.7*,63.5*
CC1(C)CC2(CC(c3ccccc3F)c3ccc(O)c(O)c3O2)NC(=S)N1 (stereo not given),-3.0,7.2,-0.9,32.6*,7.4,60.9*,58.0*
COc1cccc2c(N/N=C/c3ccc(O)c(O)c3)cc(C)nc12,5.0,2.2,-0.6,7.3,-1.2,47.1*,76.7*
Cc1ccc(/C=C2\SC(=S)N(CC3CCCO3)C2=O)o1 (stereo not given),-1.4,1.5,3.7,18.1,-2.0,7.6,.
Cc1cc(C)c(O)c(CN(C)Cc2cc(Cl)cc(Cl)c2O)c1,12.6,6.8,11.2,.,1.3,62.5*,55.1*
CCOC(=O)C1(CCOC)CCN(C(=O)Cc2ccc3ccccc3c2)CC1,9.0,-1.5,8.0,-1.0,1.4,-1.2,.
NS(=O)(=O)c1ccc(N=Nc2ccc(O)c3ncccc23)cc1,5.6,25.1,7.0,26.8*,0.2,51.8*,36.6*
COc1ccc(N2CCN(C(=O)c3cccc(Br)c3)CC2)c([N+](=O)[O-])c1,7.9,9.5,5.9,3.7,-0.3,-5.8,.
CCC(C)(C)NC(=O)C(c1cccc(OC)c1OC)N(C(=O)CCC(=O)Nc1cc(C)on1)C(C)C (stereo not given),1.8,-1.8,12.9,0.8,8.7,0.1,.
CCOc1c(OC(C)=O)ccc(/C=C/c2ccc3cccc(OC(C)=O)c3n2)c1[N+](=O)[O-],12.2,-1.3,-2.4,15.5,-2.4,36.7*,26.6
Nc1ccc(Nc2nc3ccccc3[nH]2)cc1,25.0,4.2,15.2,9.6,6.3,57.7*,65.8*
SMILES,PAFAH1B3 inh,DAGLB inhibitor,PAFAH2 FP inh,pPAFAH FP inh,PAFAH1B2 inh,HTRA1 inhibitor,HTRA1 conf
CCCCC(=O)NC(c1ccco1)c1cc(Cl)c2cccnc2c1O (stereo not given),8.3,16.6,7.3,29.3*,3.8,59.0*,64.9*
CC(C(=O)N1CCc2ccccc2C1)N(c1ccccc1)S(C)(=O)=O (stereo not given),8.8,-3.1,-5.8,0.5,2.5,5.7,.
CC(=O)C(=Nc1ccccc1Cl)NNc1ccc(Cl)cc1,10.4,14.1,2.8,14.0,-0.4,47.3*,-17.6
COc1cc(NC(=O)CN(C)S(=O)(=O)c2ccc3c(c2)CC(C)N3C(C)=O)cc(OC)c1OC (stereo not given),10.0,2.7,-1.5,8.1,4.9,0.8,.
O=C(O)c1cccc2c1-c1ccc(Cl)cc1C2=O,2.7,1.1,2.2,.,4.7,-7.3,.
Cc1ccc(Nc2c(-c3ccccn3)nc3cc(C)ccn23)cc1,4.0,6.4,5.0,9.6,0.7,43.7*,61.5*
CCOC(=O)C1=C(C)N=C2c3ccccc3C(=O)C2C1c1ccc(Cl)cc1 (stereo not given),20.6,29.2,11.0,3.9,3.2,38.0*,34.5
CC(=O)Nc1ccc(Nc2nc(C)nc3c2oc2ccccc23)cc1,0.2,-2.0,-2.9,6.5,8.0,5.2,.
COCCNC(=O)C1Nc2ccc(C(F)(F)F)cc2C2C=CCC12 (stereo not given),14.3,3.4,4.8,10.5,8.3,29.5,.
COc1ccc(/C(C)=N/Nc2cccc(C(=O)O)c2)cc1OC,-7.6,1.3,2.6,4.7,3.2,-4.2,.
CC(C)(C)C(=O)Nc1cc(C(F)(F)F)ccc1N1CCOCC1,-2.3,-2.9,3.2,5.4,2.3,5.1,.
Nc1nc(SCC(=O)c2c(N)n(Cc3ccccc3)c(=O)[nH]c2=O)n[nH]1,-1.1,2.5,2.5,3.9,2.2,0.0,.
Oc1ccc(N=Nc2ccc3c(c2)OCCO3)c2ncccc12,8.7,20.0,-1.8,27.8*,5.3,57.9*,61.0*
COC(=O)CCC(=O)OC1(C)C(=O)C2=CN(CCCOC(C)C)C(c3ccc(OC)cc3)=CC2=C(Br)C1=O (stereo not given),1.5,8.8,10.0,10.3,5.9,38.5*,49.6*
N#Cc1ccccc1NC(=O)C(=O)NCCCN1CCCC1=O,2.6,-2.4,-5.0,-1.2,-2.0,-3.6,.
COc1cc(NC(=O)CN2c3cccc4cccc(c34)S2(=O)=O)cc(OC)c1OC,-1.8,0.7,2.6,5.4,-3.6,-2.5,.
